Bioassay records as filed in PubChem BioAssay.
Compounds with a hit are over-represented: about 2.3% of the library has one in this group of screens.
IDE cell activ: IDE (human) activation, cell-based | P14735 | HEK cells, FAbeta-B cleavage, fluorescence polarization; 0% vehicle, 100% cell-free pure enzyme wells | activation, % at 5.96 µM | actives 0.073% (n = 340,000) | AID 493087;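 active = activation above the mean of all tested compounds plus 3 SD, set per screening campaign, cut at about 17% in these data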
Target sequence (P14735 whole entry, looked up): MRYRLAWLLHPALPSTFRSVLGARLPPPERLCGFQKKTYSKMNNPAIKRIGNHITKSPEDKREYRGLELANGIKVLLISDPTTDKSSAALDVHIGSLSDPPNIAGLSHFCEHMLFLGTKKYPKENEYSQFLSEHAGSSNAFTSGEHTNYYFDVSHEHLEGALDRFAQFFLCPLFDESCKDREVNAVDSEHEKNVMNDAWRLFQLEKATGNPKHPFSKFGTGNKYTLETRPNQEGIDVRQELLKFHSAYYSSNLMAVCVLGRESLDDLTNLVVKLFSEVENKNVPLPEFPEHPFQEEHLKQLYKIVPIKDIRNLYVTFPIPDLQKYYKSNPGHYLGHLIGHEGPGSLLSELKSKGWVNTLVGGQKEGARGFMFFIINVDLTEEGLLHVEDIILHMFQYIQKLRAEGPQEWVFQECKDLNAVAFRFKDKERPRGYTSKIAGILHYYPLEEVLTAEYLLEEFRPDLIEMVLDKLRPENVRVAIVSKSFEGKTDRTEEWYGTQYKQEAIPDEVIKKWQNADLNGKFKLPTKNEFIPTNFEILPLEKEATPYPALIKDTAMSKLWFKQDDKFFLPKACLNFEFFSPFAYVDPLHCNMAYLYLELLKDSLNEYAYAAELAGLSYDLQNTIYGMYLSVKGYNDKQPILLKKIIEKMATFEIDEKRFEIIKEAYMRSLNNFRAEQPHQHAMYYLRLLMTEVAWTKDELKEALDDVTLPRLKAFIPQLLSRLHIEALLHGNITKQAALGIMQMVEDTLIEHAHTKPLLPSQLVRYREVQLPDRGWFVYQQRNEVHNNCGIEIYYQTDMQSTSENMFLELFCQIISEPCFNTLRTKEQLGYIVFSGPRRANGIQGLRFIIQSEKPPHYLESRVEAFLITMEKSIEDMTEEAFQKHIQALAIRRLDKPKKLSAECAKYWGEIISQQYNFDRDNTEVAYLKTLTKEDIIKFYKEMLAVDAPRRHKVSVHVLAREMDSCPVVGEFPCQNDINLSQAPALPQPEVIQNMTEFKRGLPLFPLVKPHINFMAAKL
IDE inh: cellular human IDE inhibition | P14735 | actives 0.41% (n = 320,000) | HEK cells, FAbetaB cleavage, fluorescence polarization | inhibition, % at 5.59 µM | AID 434962;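 active = percent inhibition above the average of all tested compounds plus 3 SD, set per screening campaign, cut at about 16% in these data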;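 also: IDE supplied by intact live HEK cells; FP after avidin binding of uncleaved biotin substrate so inhibition keeps polarization high; 0% = DMSO wells and 100% = 60 µM reference IDE inhibitor Ii1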
Rpn11 block: blocks the human proteasome subunit Rpn11; actives 0.59% (n = 360,000); inhibition, % at 20 µM; O00487; human 26S proteasome, Ub4-pepOG fluorescence polarization; 20S core pre-blocked with epoxomicin;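 active = inhibition at 20 µM, scaled to each plate's controls, above about 33%, limit read from the data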
Calb FLC: C. albicans growth modulation with fluconazole; C. albicans CaCi-2 (fluconazole-resistant clinical isolate) + fluconazole, Alamar Blue growth, 48 h; growth inhibition, % (concentration not given with the values); actives 0.57% (n = 300,000); AID 1979;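 active = growth inhibition above about 58% in most replicates, limit read from the data, passing the limit was not always enough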;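 also: all wells also contain fluconazole at 8 µg/ml as a sub-toxic cotreatment; 0% = median of DMSO wells and 100% = median of geldanamycin control wells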
Rin1-Abl PPI inh: human Rin1-Abl interaction inhibition; P00519+Q13671; TR-FRET Rin1/Abl binding, biochemical; inhibition, % at 7.35 µM; actives 0.4% (n = 360,000); AID 588664; in the data active = inhibition above about 5%, passing the limit was not always enough
TPT1 inhibitor: inhibitors of Candida albicans tRNA 2'-phosphotransferase TPT1 | recombinant caTPT1, FP RNA substrate dephosphorylation | inhibition, % at 5 µM | actives 0.81% (n = 300,000);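 active = inhibition above the mean of all tested compounds plus 3 SD, set per screening campaign, cut at about 24% in these data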;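 also: plate controls were DMSO alone for no effect and ferristatin control at 100 nM for full effect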
TPT1 inh confirm: confirmation of Candida albicans TPT1 inhibitors | inhibition, % at 5 µM | shares compounds with TPT1 inhibitor | actives 74% (n = 2,400) | recombinant caTPT1, fluorescence polarization, RNase T1 coupled | AID 2149;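 active = inhibition above the primary screen limit, the mean inhibition of all tested compounds plus 3 SD, cut at about 25% in these data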
RNase T1 counter: blocks Aspergillus oryzae RNase T1, a TPT1 counter-screen; shares compounds with TPT1 inhibitor; RNase T1 cleavage, fluorescence polarization, 1536-well; inhibition, % at 5 µM; actives 83% (n = 2,400);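 active = inhibition above the solvent-only control well mean plus 3 SD, limit set per screening run, cut at about 23% in these data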;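 also: plate controls were DMSO wells with enzyme for no effect and wells without RNase T1 for full effect; inhibitors block cleavage so intact labeled substrate keeps polarization high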
* marks the source's active call; other numbers are inactive results; . = not tested or not shown; + = active, no number.

SMILES	IDE cell activ	IDE inh	Rpn11 block	Calb FLC	Rin1-Abl PPI inh	TPT1 inhibitor	TPT1 inh confirm	RNase T1 counter
COc1cc(N=Nc2cccc(S(N)(=O)=O)c2)c2ccccc2c1N	2	10	92*	-38	-6	89*	44*	54*
CCN(CC)CCNC(=O)C1CCN(S(=O)(=O)c2c(C)noc2/C=C/c2ccccc2F)CC1	4	-1	-2	2	-6	0	.	.
Cc1c(C(=O)NC(C)c2ccccn2)oc2c(Cl)cccc12 (configuration not stated)	3	.	-8	.	-2	.	.	.
COc1ccc(/C=C2\SC(=S)N(NC(=O)c3ccncc3)C2=O)cc1OC	.	8	.	-10	.	6	.	.
O=C(Nc1cc(F)cc(F)c1)c1ccc(NCCc2ccccc2)c([N+](=O)[O-])c1	0	0	.	-1	0	67*	92*	102*
CC1=Nc2ccccc2/C1=C\c1nc(-c2ccc(F)cc2)oc1O	-1	5	-11	-25	1	93*	96*	102*
O=CN1N=C(c2ccccc2)CC1c1ccccc1[N+](=O)[O-] (configuration not stated)	0	0	5	-3	-2	-1	.	.
O=S(=O)(Nc1cccc(S(=O)(=O)N2CCCCC2)c1)c1ccc(Cl)s1	0	3	1	.	1	.	.	.
Oc1nc(Nc2cccc(Cl)c2)sc1/C=C1\C=Nc2ccccc21	-3	7	32	-1	-3	2	.	.
CCOC(=O)Nc1cccc(OCC(=O)Nc2ccc3c(c2)CCC3)c1	1	0	0	.	0	.	.	.
COc1ccc(-c2cc(C(=O)Nc3ccccc3SC)no2)cc1	4	3	2	-11	4	-4	.	.
O=C(CC[C@H]1O[C@@H](n2ccc(=O)[nH]c2=O)[C@H](O)[C@@H]1O)NCCc1c[nH]c2ccccc12	.	.	12	.	4	.	.	.
CC(Sc1nnnn1C)C(=O)Nc1nc(-c2ccc(F)c(F)c2)cs1 (configuration not stated)	-1	-2	-3	.	1	.	.	.
CCOC(=O)Cn1c(C(=O)OCC)cc2sccc21	0	4	-4	-18	2	2	.	.
O=C(CSc1nc(-c2ccccc2)nc2ccccc12)Nc1cccc(C(=O)O)c1	.	2	3	25	-4	-3	.	.
Nc1ccc2c(c1)Cc1cc([N+](=O)[O-])ccc1-2	2	7	35	-1	-8	53*	56*	65*
COc1ccc(OC)c(C2=C/C(=C/c3ccccn3)C(=O)O2)c1	-8	9	.	5	2	80*	84*	90*
CCCCC(=O)c1c(O)c2ccccc2oc1=O	5	8	2	6	2	-3	.	.
CC(C)C1N=C(c2ccc3c(c2)OCO3)CC(c2ccccc2O)N1 (configuration not stated)	-3	11	-8	-17	1	-2	.	.
COc1cc(O)c(C=NN2C(=O)CSC2=S)c(OC)c1	.	.	29	.	0	.	.	.
CCOC(=O)c1c(NC(=O)CSc2nnc(C)s2)sc2c1CCN(C)C2	-9	4	.	-5	-8	98*	97*	103*
O=C(CCN1C(=O)/C(=C/c2cccs2)SC1=S)Nc1ccc(C(=O)O)cc1	5	7	25	-6	1	31*	29*	39*
CCOC(=O)C1=C(C)NC(=S)N(C(C)=O)C1c1ccc(OC)c(OC)c1 (configuration not stated)	.	15	0	2	-1	-2	.	.
NS(=O)(=O)c1cc2c(cc1Cl)NC(Cc1ccccc1)NS2(=O)=O (configuration not stated)	4	0	1	5	2	43*	5	12
COc1ccc(S(=O)(=O)N2CCN(Cc3cc(=O)n4ccccc4n3)CC2)cc1	0	4	-1	.	-1	.	.	.
SMILES	IDE cell activ	IDE inh	Rpn11 block	Calb FLC	Rin1-Abl PPI inh	TPT1 inhibitor	TPT1 inh confirm	RNase T1 counter
O=C(N/N=C\c1c(O)ccc2ccccc12)c1cncc(Br)c1	47*	11	.	82*	0	136*	151*	138*
O=c1oc(/C=C/c2ccc([N+](=O)[O-])s2)nc2ccccc12	1	2	81*	3	0	60*	59*	70*
Cc1ccc(C(=O)N2CC(=O)NC(=O)C2)cc1	-3	8	0	8	0	0	.	.
CCN1CC2=C(OC(N)=C(C#N)C2c2cccs2)/C(=C\c2cccs2)C1 (configuration not stated)	-1	9	.	1	-3	26*	14	21
CC(=O)c1c(N2CCN(c3ccccc3)CC2)nc(=S)n(-c2ccccc2)c1C	-2	6	33	-4	-12	78*	26*	35*
Nc1c(C(=O)Nc2ccc(F)cc2)sc2nc(-c3ccco3)ccc12	-9	-1	23	-10	-3	28*	25*	33*
CCOC(=O)N1CCN(c2cc(=O)n(-c3cccc(C)c3)c(=O)[nH]2)CC1	-2	1	4	15	-1	110*	-3	3
CC(C)Nc1ccc(C(CC(N)=O)NC(=O)Cc2cccc3ccccc23)cc1[N+](=O)[O-] (configuration not stated)	-2	4	.	-1	1	75*	85*	95*
COC(=O)/C=C/C(=O)N1CCN(c2cccc(Cl)c2)CC1	.	1	.	8	.	48*	3	8
CCN(c1ccc(NC(=O)c2cccc(S(=O)(=O)N3CCN(C)CC3)c2)cc1)C(C)C	-5	8	-7	24	-1	-1	.	.
CCN(CC(=O)Nc1ccccc1C(F)(F)F)C(=O)c1ccc(=O)n(Cc2ccccc2)n1	5	-2	2	1	0	1	.	.
CCOC(=O)C1=C(O)CSC1=Nc1ccc(Cl)cc1	2	3	2	4	2	-2	.	.
CC(C)N(C(=O)Cn1cc(S(=O)(=O)CC(=O)Nc2ccccc2)c2ccccc21)C(C)C	3	7	-1	-1	-1	-3	.	.
CCOC(=O)C1(Cc2cccc(OC)c2)CCCN(C(=O)c2cc(C)on2)C1 (configuration not stated)	1	2	3	-4	1	0	.	.
Nc1c(C(=O)Nc2ccc(Br)cc2)sc2nc(-c3ccco3)ccc12	-16	2	33	-5	0	24*	35*	44*
O=C(NCCCN1CCCC1=O)c1ccc(NS(=O)(=O)c2cccc([N+](=O)[O-])c2)cc1	8	-7	1	1	-4	-4	.	.
Cc1ccsc1CNC(=O)c1c(-c2ccccc2)noc1C	7	-2	1	0	-2	0	.	.
N#CC1=C(N)OC2=C(CC/C2=C\c2ccccc2Cl)C1c1ccccc1Cl (configuration not stated)	-6	3	.	.	1	67*	81*	89*
CC(=O)C1=NOC(CNc2ncc(C(F)(F)F)cc2Cl)C1 (configuration not stated)	3	-4	4	-16	-1	143*	11	11
